hcDAF-12 act – H. contortus DAF-12 nuclear receptor activators, primary screen, cell-based, luminescence, HEK293, lit1-tk-luc reporter | HEK293 hcDAF-12 lit1-tk-luc reporter; 0% DMSO, 100% Δ7-dafachronic acid | 370,000 tested, 1.4% active | activation, % at 6.8 µM | AID 652067, 2013;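 active = activation above the mean of all tested compounds plus 3 SD, cut at about 5.5% in these data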;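 also: 100% = response to 3 µM Δ7-dafachronic acid high control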
DAX1 inh-1 – DAX1 (NR0B1) inhibitors on StAR promoter, primary screen, cell-based, luminescence, SF-1 (NR5A1), full-length DAX-1 | 370,000 tested, 1.1% active | inhibition, % at 6.8 µM | HEK293T StAR-luciferase reporter, SF-1/DAX-1 repression relief | AID 652010, 2013;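 active = inhibition above the mean over all tested compounds plus 3 SD, cut at about 3.6% in these data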;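 also: 0% = DAX-1 cells with DMSO and 100% = cells lacking DAX-1 with DMSO; higher inhibition means more luminescence from relief of DAX-1 repression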
SMARCA2 act – SMARCA2 (BRM) function activators, primary screen, cell-based, luminescence, high throughput. AID 652017, 2013. 370,000 tested, 1% active. MG213 cells, MMTV-luciferase reporter, dexamethasone, overnight. activation, % at 9.1 µM; in the data active = activation above about 7.8%;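 also: 0% = vehicle wells and 100% = reference activator wells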
hgDAF12 agonist – H. glycines DAF-12 receptor agonists, primary screen, cell-based, luminescence, HEK293, GAL4 fusion, UAS-luciferase; Nuclear hormone receptor DAF-12 (Heterodera glycines), GAL4 fusion; HEK293 GAL4-hgDAF12 UAS-luciferase reporter, agonist luminescence; normalized to butyrate control; activation, % at 6.8 µM; 370,000 tested, 1.8% active;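 active = activation above a cutoff set at the mean of all screened compounds plus 3 SD, cut at about 10% in these data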;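 also: 0% = DMSO wells and 100% = sodium butyrate wells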
DAX1 inh-2 – DAX1 (NR0B1) inhibitors, primary screen, cell-based, HEK293, Gal4-DAX1, luciferase luminescence | inhibition, % at 6.75 µM | 340,000 tested, 0.99% active | Nuclear receptor subfamily 0 group B member 1 (Homo sapiens), P51843 | HEK293 Gal4-DAX1 luciferase reporter | AID 504766, 2011;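 active = inhibition above the mean over all tested compounds plus 3 SD, cut at about 4.2% in these data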;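 also: 0% = DAX1-transfected cells with DMSO and 100% = empty-vector control cells with DMSO; inhibition shows as a rise in luminescence from relieved DAX1 repression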
Target sequence (P51843 207-470 limits assumed): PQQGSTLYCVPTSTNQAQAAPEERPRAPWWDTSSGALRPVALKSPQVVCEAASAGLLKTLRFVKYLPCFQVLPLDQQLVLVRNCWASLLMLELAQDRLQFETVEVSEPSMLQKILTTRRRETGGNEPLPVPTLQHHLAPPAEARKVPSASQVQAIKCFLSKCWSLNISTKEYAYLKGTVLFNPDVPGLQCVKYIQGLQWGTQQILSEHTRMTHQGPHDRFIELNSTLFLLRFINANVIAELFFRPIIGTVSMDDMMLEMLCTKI
ssDAF-12 act – S. stercoralis DAF-12 nuclear receptor activators, primary screen, cell-based, luminescence, HEK293, GRIP1 co-expression, lit1-tk-luc; HEK293 ssDAF-12/GRIP1 lit1-tk-luc reporter; % of 3 µM dafachronic acid response; activation, % at 6.8 µM; 370,000 tested, 1% active; AID 652126, 2013;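 active = activation above the mean over all tested compounds plus 3 SD, cut at about 0.9% in these data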;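 also: 0% = DMSO-only wells and 100% = 3 µM delta7-dafachronic acid wells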
SMARCA2 act conf – SMARCA2 (BRM) function activators, confirmation, cell-based, luminescence, triplicate. shares compounds with SMARCA2 act. activation, % at 9.1 µM. 3,500 tested, 30% active. AID 652260, 2013. MG213 cells, MMTV-luciferase with dexamethasone, overnight; MG213 cells expressing E1A, Rb sequestered; DMSO wells 0%, reference activator 100%;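 active = activation above its plate's cutoff, the mean activation of tested wells plus 3 SD, cut at about 7.9% in these data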
VP16 Luc act – GAL4-VP16 luciferase reporter activation, counter-screen for SMARCA2 (BRM) activator project, cell-based, pG5luc, luminescence, high throughput | 3,500 tested, 41% active | shares compounds with SMARCA2 act | AID 686939, 2013 | HEK293 GAL4-VP16 pG5luc reporter; scaled: DMSO wells 0%, SAHA wells 100% | activation, % at 9.1 µM;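 active = activation above the solvent-only control well mean plus 3 SD, averaged across control plates, cut at about 5.2% in these data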
Active calls of the source: *; · = no result shown. An excerpt weighted towards active compounds, which were near 4.8% of everything screened.

SMILES	hcDAF-12 act	DAX1 inh-1	SMARCA2 act	hgDAF12 agonist	DAX1 inh-2	ssDAF-12 act	SMARCA2 act conf	VP16 Luc act
Cc1cc(C)n2nc(/C(C#N)=C/c3ccccc3)c(C#N)c2n1	0	-1	2	3	-2	-1	·	·
Clc1cccc(Cc2c(-c3ccco3)nc3c4ccccc4ccn23)c1	2	1	24*	2	·	0	12*	10*
O=C(NC1CCCCC1)C(c1ccnc2ccccc12)n1c(=O)c(-c2ccccc2)nc2ccccc21 (stereo unspecified)	-2	0	-4	-1	·	0	·	·
Cc1oc(-c2cccc(Cl)c2)nc1CS(=O)(=O)CC(=O)NCCN1CCOCC1	1	1	-1	1	-2	-1	·	·
CC1C/C(=N/NC(=O)c2cccc(F)c2)c2ccc(O)cc2C1 (stereo unspecified)	3	0	9.2*	13*	2	-1	-3	0
COC(=O)C1=C(C)OC(N)=C(C#N)C1c1c(C)nn(-c2ccccc2)c1Cl (stereo unspecified)	-1	0	11*	0	0	-1	-1	1
COc1cccc(OCc2cc(C(=O)N3CCN(C4CCCC4)CC3)no2)c1	-1	0	0	-1	-1	-1	·	·
COC(=O)c1ccc2nc(-c3cccc(Cl)c3)c(Cc3cccc(F)c3)n2c1	2	3	11*	5	·	0	-4	2
COc1ccc(C(=O)NC(=S)N(C)C2CCCCC2)cc1Br	1	0	-1	0	1	-1	·	·
Cc1nc(C(F)(F)F)ccc1C(=O)N1CCC1(C)C(=O)NS(=O)(=O)c1ccc2ccccc2c1 (stereo unspecified)	0	-1	2	0	·	0	·	·
Cc1oc(C(C)(C)C)cc1C(=O)NCc1ccc2c(c1)OCO2	-3	0	8.8*	2	0	1	3	0
Cc1csc(C(=O)NN)c1N(C)C	2	1	9.1*	1	2	-1	-1	2
O=C(CSc1ccccc1)N1CCN(c2ccccc2)CC1	1	0	2	5	0	-1	·	·
CSCCn1c(C(C)(C)C)cc(C(=O)O)c1C	0	0	-4	-1	1	-1	·	·
CCCOc1ccc(S(=O)(=O)n2cc(Br)c(=O)[nH]c2=O)cc1	0	0	-1	-3	0	-2	·	·
Cc1sc2nc3c4ccccc4c(NCc4ccco4)nn3c(=O)c2c1C	7.5*	3	13*	14*	3	0	43*	19*
CCOC(=O)Cn1cnc(-c2ccc([N+](=O)[O-])cc2)c1	2	2	8.8*	6	2	0	8	5.8*
CCC(CC)C(=O)N(C)c1c(C)nc2c(OCc3ccc(C#N)cc3)cccn12	-1	-1	0	4	·	-1	·	·
Cn1ncc2c(Nc3ccc(O)cc3)nc(Cl)nc21	-1	0	18*	-1	2	-1	5	2
COc1ccc([C@H]2N[C@]3(CCCN(Cc4ccco4)C3=O)[C@H]3C(=O)N(Cc4ccccc4)C(=O)[C@@H]23)cc1	-1	-1	9.0*	-1	0	-1	-4	0
COc1ccc(OC)c(S(=O)(=O)Nc2ccc(O)c3ccccc23)c1	0	-1	-1	-3	-1	-1	·	·
